# According to PubChem BioAssay AID1159580 (chemical genetic matrix, 2015):
# Several values for one entry are separate records, joined by “and”; a condition that tells them apart may be missing. Equal values may be shown once. In all, about 5,500 compounds went through this assay and about 2,000 (36%) were called active. Inconclusive results (about 18%) are left out. Rule as the data show it: active = normalized growth mostly below about 0.91 (no sharp cut-off); inconclusive = no clear call, values can overlap the other calls; inactive = mostly above about 0.92. This is one part of the list. A structure can be active in one record and inactive in another.
# Assay: chemical genetic growth profiling, strain panel (AID 1159580);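 also: tested at 20 µM; growth read once vehicle control cultures reached saturation at 30 °C; 1 = growth at the plate median or of vehicle wells; lower values mean less growth of the strain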
# Conditions: growth OD
smiles,measurement,setting,value
CN1CCN(CCCN2c3ccccc3Sc3ccc(C(F)(F)F)cc32)CC1,normalized growth,"S. cerevisiae deletion strains, locus YJR075W, strain HOC1, stronger effect = lower value",0.0765 (active) and 0.787 (active)
same,normalized growth,"S. cerevisiae deletion strains, locus YKL009W, strain mrt4, stronger effect = lower value",0.875 (active)
same,normalized growth,"S. cerevisiae deletion strains, locus YKL068W, stronger effect = lower value",0.984 (inactive)
same,normalized growth,"S. cerevisiae deletion strains, locus YKL085W, strain MDH1 (second series), stronger effect = lower value",0.957 (inactive)
same,normalized growth,"S. cerevisiae deletion strains, locus YKL085W, strain MDH1, stronger effect = lower value",0.957 (inactive)
same,normalized growth,"S. cerevisiae deletion strains, locus YKL160W, strain elf1, stronger effect = lower value",0.0849 (active)
same,normalized growth,"S. cerevisiae deletion strains, locus YKL190W, strain CNB1, stronger effect = lower value",0.0505 (active)
same,normalized growth,"S. cerevisiae deletion strains, locus YKR001C, strain vps1, stronger effect = lower value",0.0668 (active)
same,normalized growth,"S. cerevisiae deletion strains, locus YKR026C, strain gcn3, stronger effect = lower value",0.0825 (active)
same,normalized growth,"S. cerevisiae deletion strains, locus YKR091W, strain srl3, stronger effect = lower value",0.073 (active)
same,normalized growth,"S. cerevisiae deletion strains, locus YLL001W, strain dnm1, stronger effect = lower value",0.0784 (active)
same,normalized growth,"S. cerevisiae deletion strains, locus YLL026W, stronger effect = lower value",0.0619 (active)
same,normalized growth,"S. cerevisiae deletion strains, locus YLL041C, strain sdh2, stronger effect = lower value",0.0714 (active)
same,normalized growth,"S. cerevisiae deletion strains, locus YLR027C, strain aat2, stronger effect = lower value",0.0651 (active)
same,normalized growth,"S. cerevisiae deletion strains, locus YLR039C, strain RIC1, stronger effect = lower value",0.105 (active)
same,normalized growth,"S. cerevisiae deletion strains, locus YLR058C, strain SHM2, stronger effect = lower value",0.0587 (active)
same,normalized growth,"S. cerevisiae deletion strains, locus YLR102C, strain apc9, stronger effect = lower value",0.0738 (active)
same,normalized growth,"S. cerevisiae deletion strains, locus YLR113W, strain HOG1, stronger effect = lower value",0.941 (inactive)
same,normalized growth,"S. cerevisiae deletion strains, locus YLR221C, strain rsa3, stronger effect = lower value",0.0717 (active)
same,normalized growth,"S. cerevisiae deletion strains, locus YLR258W, strain gsy2, stronger effect = lower value",0.0705 (active)
same,normalized growth,"S. cerevisiae deletion strains, locus YLR262C, strain YPT6 (second series), stronger effect = lower value",0.0947 (active)
same,normalized growth,"S. cerevisiae deletion strains, locus YLR262C, strain YPT6, stronger effect = lower value",0.129 (active)
same,normalized growth,"S. cerevisiae deletion strains, locus YLR268W, strain sec22, stronger effect = lower value",0.0809 (active)
same,normalized growth,"S. cerevisiae deletion strains, locus YLR320W, strain mms22, stronger effect = lower value",0.0931 (active)
same,normalized growth,"S. cerevisiae deletion strains, locus YLR330W, strain CHS5, stronger effect = lower value",0.0585 (active)
same,normalized growth,"S. cerevisiae deletion strains, locus YLR342W, strain FKS1 (second series), stronger effect = lower value",0.0849 (active)
same,normalized growth,"S. cerevisiae deletion strains, locus YLR342W, strain FKS1, stronger effect = lower value",0.0733 (active)
same,normalized growth,"S. cerevisiae deletion strains, locus YLR357W, strain rsc2, stronger effect = lower value",0.148 (active)
same,normalized growth,"S. cerevisiae deletion strains, locus YLR370C, strain arc18, stronger effect = lower value",0.0604 (active)
same,normalized growth,"S. cerevisiae deletion strains, locus YLR371W, strain rom2, stronger effect = lower value",0.0675 (active)
same,normalized growth,"S. cerevisiae deletion strains, locus YLR384C, strain iki3, stronger effect = lower value",0.0666 (active)
same,normalized growth,"S. cerevisiae deletion strains, locus YLR418C, strain cdc73, stronger effect = lower value",0.125 (active)
same,normalized growth,"S. cerevisiae deletion strains, locus YML016C, strain PPZ1, stronger effect = lower value",0.0583 (active)
same,normalized growth,"S. cerevisiae deletion strains, locus YML032C, strain rad52, stronger effect = lower value",0.0831 (active)
same,normalized growth,"S. cerevisiae deletion strains, locus YML120C, strain ndi1, stronger effect = lower value",0.0683 (active)
same,normalized growth,"S. cerevisiae deletion strains, locus YML124C, strain tub3, stronger effect = lower value",0.0843 (active)
same,normalized growth,"S. cerevisiae deletion strains, locus YMR058W, strain fet3, stronger effect = lower value",0.0611 (active)
same,normalized growth,"S. cerevisiae deletion strains, locus YMR078C, strain ctf18, stronger effect = lower value",0.239 (active)
same,normalized growth,"S. cerevisiae deletion strains, locus YMR125W, strain sto1, stronger effect = lower value",0.0897 (active)
same,normalized growth,"S. cerevisiae deletion strains, locus YMR129W, stronger effect = lower value",0.061 (active)
same,normalized growth,"S. cerevisiae deletion strains, locus YMR205C, strain PFK2, stronger effect = lower value",0.199 (active)
same,normalized growth,"S. cerevisiae deletion strains, locus YMR223W, strain ubp8, stronger effect = lower value",0.0945 (active)
same,normalized growth,"S. cerevisiae deletion strains, locus YMR231W, strain pep5, stronger effect = lower value",0.0666 (active)
same,normalized growth,"S. cerevisiae deletion strains, locus YMR263W, strain SAP30, stronger effect = lower value",0.122 (active) and 1 (inactive)
same,normalized growth,"S. cerevisiae deletion strains, locus YMR307W, strain GAS1, stronger effect = lower value",0.122 (active) and 0.848 (active)
same,normalized growth,"S. cerevisiae deletion strains, locus YNL067W, strain RPL9B, stronger effect = lower value",0.0685 (active)
same,normalized growth,"S. cerevisiae deletion strains, locus YNL071W, strain lat1, stronger effect = lower value",0.0775 (active)
same,normalized growth,"S. cerevisiae deletion strains, locus YNL128W, strain TEP1, stronger effect = lower value",0.0773 (active)
same,normalized growth,"S. cerevisiae deletion strains, locus YNL153C, strain GIM3, stronger effect = lower value",0.0603 (active) and 0.583 (active)
same,normalized growth,"S. cerevisiae deletion strains, locus YNL175C, strain NOP13, stronger effect = lower value",1.15 [resistant] (active)
same,normalized growth,"S. cerevisiae deletion strains, locus YNL183C, strain NPR1, stronger effect = lower value",0.91 (inactive)
same,normalized growth,"S. cerevisiae deletion strains, locus YNL197C, strain WHI3, stronger effect = lower value",1.08 (inactive)
same,normalized growth,"S. cerevisiae deletion strains, locus YNL209W, strain ssb2, stronger effect = lower value",0.0693 (active)
same,normalized growth,"S. cerevisiae deletion strains, locus YNL224C, strain SQS1, stronger effect = lower value",1.11 [resistant] (active)
same,normalized growth,"S. cerevisiae deletion strains, locus YNL233W, strain BNI4, stronger effect = lower value",0.0609 (active)
same,normalized growth,"S. cerevisiae deletion strains, locus YNL248C, strain rpa49, stronger effect = lower value",0.102 (active)
same,normalized growth,"S. cerevisiae deletion strains, locus YNL250W, strain rad50, stronger effect = lower value",0.968 (inactive)
same,normalized growth,"S. cerevisiae deletion strains, locus YNL271C, strain bni1, stronger effect = lower value",0.982 (inactive)
same,normalized growth,"S. cerevisiae deletion strains, locus YNL298W, strain CLA4, stronger effect = lower value",0.938 (inactive)
same,normalized growth,"S. cerevisiae deletion strains, locus YNL307C, strain MCK1, stronger effect = lower value",0.0726 (active)
same,normalized growth,"S. cerevisiae deletion strains, locus YNL322C, strain KRE1 (second series), stronger effect = lower value",0.978 (inactive)
same,normalized growth,"S. cerevisiae deletion strains, locus YNL322C, strain KRE1, stronger effect = lower value",0.0571 (active)
same,normalized growth,"S. cerevisiae deletion strains, locus YNR049C, strain mso1, stronger effect = lower value",0.0676 (active)
same,normalized growth,"S. cerevisiae deletion strains, locus YNR052C, strain pop2, stronger effect = lower value",0.0713 (active)
same,normalized growth,"S. cerevisiae deletion strains, locus YOL006C, strain TOP1, stronger effect = lower value",0.119 (active)
same,normalized growth,"S. cerevisiae deletion strains, locus YOL012C, strain htz1",0.176 (active)
same,normalized growth,"S. cerevisiae deletion strains, locus YOL147C, strain pex11, stronger effect = lower value",0.0736 (active)
same,normalized growth,"S. cerevisiae deletion strains, locus YOR001W, strain rrp6, stronger effect = lower value",0.0923 (active)
same,normalized growth,"S. cerevisiae deletion strains, locus YOR061W, strain CKA2, stronger effect = lower value",0.0554 (active)
same,normalized growth,"S. cerevisiae deletion strains, locus YOR069W, strain VPS5, stronger effect = lower value",0.112 (active)
same,normalized growth,"S. cerevisiae deletion strains, locus YOR070C, strain gyp1, stronger effect = lower value",0.0657 (active)
same,normalized growth,"S. cerevisiae deletion strains, locus YOR080W, strain dia2, stronger effect = lower value",0.0771 (active)
same,normalized growth,"S. cerevisiae deletion strains, locus YOR083W, strain WHI5 (second series), stronger effect = lower value",0.748 (active)
same,normalized growth,"S. cerevisiae deletion strains, locus YOR083W, strain WHI5, stronger effect = lower value",0.0778 (active)
same,normalized growth,"S. cerevisiae deletion strains, locus YOR106W, strain vam3, stronger effect = lower value",0.0723 (active)
same,normalized growth,"S. cerevisiae deletion strains, locus YOR136W, strain idh2, stronger effect = lower value",0.0795 (active)
same,normalized growth,"S. cerevisiae deletion strains, locus YOR144C, strain elg1, stronger effect = lower value",0.0731 (active)
same,normalized growth,"S. cerevisiae deletion strains, locus YOR184W, strain ser1, stronger effect = lower value",0.0849 (active)
same,normalized growth,"S. cerevisiae deletion strains, locus YOR231W, strain MKK1, stronger effect = lower value",0.939 (inactive)
same,normalized growth,"S. cerevisiae deletion strains, locus YOR265W, strain rbl2, stronger effect = lower value",0.0652 (active)
same,normalized growth,"S. cerevisiae deletion strains, locus YOR270C, strain vph1, stronger effect = lower value",0.136 (active)
same,normalized growth,"S. cerevisiae deletion strains, locus YOR290C, strain snf2, stronger effect = lower value",0.0834 (active)
same,normalized growth,"S. cerevisiae deletion strains, locus YOR316C, strain cot1, stronger effect = lower value",0.0693 (active)
same,normalized growth,"S. cerevisiae deletion strains, locus YPL051W, strain arl3, stronger effect = lower value",0.12 (active)
same,normalized growth,"S. cerevisiae deletion strains, locus YPL055C, strain LGE1, stronger effect = lower value",0.072 (active) and 0.65 (active)
same,normalized growth,"S. cerevisiae deletion strains, locus YPL078C, strain atp4, stronger effect = lower value",0.161 (active)
same,normalized growth,"S. cerevisiae deletion strains, locus YPL106C, strain sse1, stronger effect = lower value",0.104 (active)
same,normalized growth,"S. cerevisiae deletion strains, locus YPL240C, strain hsp82, stronger effect = lower value",0.0671 (active)
same,normalized growth,"S. cerevisiae deletion strains, locus YPL241C, strain CIN2, stronger effect = lower value",0.0575 (active)
same,normalized growth,"S. cerevisiae deletion strains, locus YPL256C, strain CLN2, stronger effect = lower value",0.914 (inactive)
same,normalized growth,"S. cerevisiae deletion strains, locus YPR119W, strain clb2, stronger effect = lower value",0.079 (active)
same,normalized growth,"S. cerevisiae deletion strains, locus YPR141C, strain kar3, stronger effect = lower value",0.98 (inactive)
same,normalized growth,"S. cerevisiae deletion strains, locus YPR163C, strain tif3, stronger effect = lower value",0.0727 (active)
same,normalized growth,"S. cerevisiae deletion strains, locus YPR167C, strain met16, stronger effect = lower value",0.0761 (active)
same,normalized growth,"S. cerevisiae deletion strains, strain wtn01, stronger effect = lower value",0.073 (active)
same,normalized growth,"S. cerevisiae strains, strain wild type, stronger effect = lower value",0.0552 (active)
